# Results from PubChem BioAssay (NCATS).
# Inconclusive results are not listed. Calls of active or inactive are those of the source. The call rests on the fitted dose curve.
# Experiment: qHTS assay for small molecule disruptors of the mitochondrial membrane potential - 1 hr assay (AID 651754); further: nearly all actives have a fitted effect of over 35% in size
# Conditions: series mostly up to 92.2 µM; ratio change, negative = depolarisation: at the top concentration
# Procedure, shortened: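 Mitochondrial potential in living HepG2 cells after 1 hr compound treatment at 37C was read with Mito-MPS dye added for a further 30 min. Red aggregate and green monomer fluorescence were measured; loss of potential leaves dye as cytoplasmic monomers.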
# On the % scale 0 is the no-effect control and ±100 the full control effect.
row,Compound,"ratio change, negative = depolarisation"
1,CCCCCCC=O,-11.9% (inactive)
2,CCC(C)(C)OC,-0.34% (inactive)
3,CCCCOCCOCCOCCCC,-2.83% (inactive)
4,c1ccc(Nc2ccccc2)cc1,0% (inactive)
5,COC(=O)CS,1.38% (inactive)
6,Cc1ccco1,8.72% (inactive)
7,CCCCCCCN,-5.5% (inactive)
8,ClCCl,-3.75% (inactive)
9,CCCCC(=O)N(C)C,-0.526% (inactive)
10,CCNS(=O)(=O)c1ccc(C)cc1,0.149% (inactive)
11,Cc1ccc(Br)cc1,-0.8% (inactive)
12,C=C(C)OC(C)=O,2.63% (inactive)
13,CCCC(Cl)CCCC(Cl)CCC(Cl)CCC(Cl)CCC(Cl)CCCC(Cl)CCC (stereo not given),2.72% (inactive)
14,OC(CCl)CCl,5.04% (inactive)
15,CCC=O,-0.837% (inactive)
16,CCCCN(CCO)CCCC,6.36% (inactive)
17,CCCCC(C=O)CC (stereo not given),0.06% (inactive)
18,Nc1ccccc1S(=O)(=O)O,0.967% (inactive)
19,O=C1C=CCCC1,3.38% (inactive)
20,CCOCCOCC,0.0608% (inactive)

row,Compound,"ratio change, negative = depolarisation"
1,Cc1ccc(C#N)cc1,2.41% (inactive)
2,O=C(Cl)c1c(Cl)cccc1Cl,8.74% (inactive)
3,Cc1ccc(C)o1,1.23% (inactive)
4,C=CC(=O)OCCCC,0.217% (inactive)
5,CC(C)C(C)C,-1.19% (inactive)
6,CCCCC(CC)COCC1CO1 (stereo not given),-0.258% (inactive)
7,C=C(C)C(N)=O,0.764% (inactive)
8,CC(=O)Nc1ccc(C)cc1,1.6% (inactive)
9,CCCC(C)CO (stereo not given),9.39% (inactive)
10,O=[N+]([O-])c1ccc(Cl)cc1Cl,3.43% (inactive)
11,Cc1ccccc1C(=O)O,-4.77% (inactive)
12,Cc1ccc2ncccc2c1,-0.399% (inactive)
13,C=C(C)C(=O)OC,-4.6% (inactive)
14,COc1ccc(N)c(C)c1,-0.025% (inactive)
15,Cc1c(N)cccc1[N+](=O)[O-],-11.1% (inactive)
16,O=Cc1ccccc1Cl,-1.11% (inactive)
17,O=C(O)c1cccc(Cl)c1Cl,-0.126% (inactive)
18,O=[N+]([O-])c1c(Cl)cc(Cl)cc1Cl,0.892% (inactive)
19,C(=C/c1ccccc1)/c1ccccc1,1.47% (inactive)
20,Cc1ccc(Cl)cc1N,3.76% (inactive)

# Experiment: qHTS assay for small molecule disruptors of the mitochondrial membrane potential - 5 hr assay (AID 651755); further: nearly all actives have a fitted effect of over 40% in size
# Conditions: JC-1-type ratio dye; series mostly up to 92.2 µM; ratio change, negative = disruption: at the top concentration
# Procedure, shortened: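 Membrane-potential dye readout: red aggregate (540 ex/590 em) versus green monomer (490 ex/535 em) fluorescence after 30 min dye loading, following 5 hr compound exposure at 37C of overnight-plated HepG2 cells.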
row,Compound,"ratio change, negative = disruption"
1,CCCCCCC=O,-7.06% (inactive)
2,CCC(C)(C)OC,2.73% (inactive)
3,CCCCOCCOCCOCCCC,1.48% (inactive)
4,c1ccc(Nc2ccccc2)cc1,0.588% (inactive)
5,COC(=O)CS,1.3% (inactive)
6,Cc1ccco1,0.129% (inactive)
7,CCCCCCCN,-3.51% (inactive)
8,ClCCl,2.83% (inactive)
9,CCCCC(=O)N(C)C,9.02% (inactive)
10,CCNS(=O)(=O)c1ccc(C)cc1,-12.5% (inactive)
11,Cc1ccc(Br)cc1,4.59% (inactive)
12,C=C(C)OC(C)=O,-10.2% (inactive)
13,CCCC(Cl)CCCC(Cl)CCC(Cl)CCC(Cl)CCC(Cl)CCCC(Cl)CCC (stereo not given),-2.34% (inactive)
14,OC(CCl)CCl,-9.65% (inactive)
15,CCC=O,-0.0808% (inactive)
16,CCCCN(CCO)CCCC,1.09% (inactive)
17,CCCCC(C=O)CC (stereo not given),2.86% (inactive)
18,Nc1ccccc1S(=O)(=O)O,-3.39% (inactive)
19,O=C1C=CCCC1,3.26% (inactive)
20,CCOCCOCC,1.31% (inactive)

row,Compound,"ratio change, negative = disruption"
1,Cc1ccc(C#N)cc1,-6.41% (inactive)
2,O=C(Cl)c1c(Cl)cccc1Cl,-0.162% (inactive)
3,Cc1ccc(C)o1,-1.97% (inactive)
4,C=CC(=O)OCCCC,1.74% (inactive)
5,CC(C)C(C)C,0.168% (inactive)
6,CCCCC(CC)COCC1CO1 (stereo not given),-0.108% (inactive)
7,C=C(C)C(N)=O,4.56% (inactive)
8,CC(=O)Nc1ccc(C)cc1,1.87% (inactive)
9,CCCC(C)CO (stereo not given),1.65% (inactive)
10,O=[N+]([O-])c1ccc(Cl)cc1Cl,-0.374% (inactive)
11,Cc1ccccc1C(=O)O,2.79% (inactive)
12,Cc1ccc2ncccc2c1,2.78% (inactive)
13,C=C(C)C(=O)OC,0.002% (inactive)
14,COc1ccc(N)c(C)c1,-2.57% (inactive)
15,Cc1c(N)cccc1[N+](=O)[O-],1.93% (inactive)
16,O=Cc1ccccc1Cl,4.36% (inactive)
17,O=C(O)c1cccc(Cl)c1Cl,5.65% (inactive)
18,O=[N+]([O-])c1c(Cl)cc(Cl)cc1Cl,0.422% (inactive)
19,C(=C/c1ccccc1)/c1ccccc1,-7.43% (inactive)
20,Cc1ccc(Cl)cc1N,4.45% (inactive)
